One experiment addresses PUM1 PUF domain R4-WSW (Homo sapiens, UniProt Q14671 828-1176, N971W;H972S;Q975W). Kind of experiment: yeast three-hybrid, YBZ-1, SC-Leu-His + 0.5 mM 3-AT, 4 days. The note with it: tags: N-Gal4 AD-HA kept; label: inside an RPR1-promoter hybrid RNA with tandem MS2 sites; ssRNA. In short, it runs like this: (§1)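 Matching RNA elements and Pumilio-1 PUF domain libraries, randomized at the three base-contacting residues of every repeat, were co-expressed from a centromeric plasmid in strain YBZ-1 (LexA–MS2 coat fusion, HIS3 reporter). The repeat regions were PCR-amplified and Illumina-sequenced from cells grown four days on SC-Leu (input) or SC-Leu-His + 0.5 mM 3-AT (selection). The interaction score is the log change in variant frequency from input to selection. It is computed in log2, with a pseudocount of 1 for absent variants.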
For the sequence “GGCUAGAACUAGUGGAUCCCCCGGCGCCCGGCGGCUCGAGCCCGGGUAAGUGUAUAUAGUCUGCAUGCCGCCGGGCGCCAUGCCUGCAGGUCGACUCUAGAAAACAUG”, the binding signal was 3.38 log2 enrichment (interaction score).
In the case of “GGCUAGAACUAGUGGAUCCCCCGGCGCCCGGCGGCUCGAGCCCGGGUAAGUGUAAAUAGUCUGCAUGCCGCCGGGCGCCAUGCCUGCAGGUCGACUCUAGAAAACAUG”, the binding signal was 4.02 log2 enrichment (interaction score).
On the same count and under the same terms, with “GGCUAGAACUAGUGGAUCCCCCGGCGCCCGGCGGCUCGAGCCCGGGUAAGUGUACAUAGUCUGCAUGCCGCCGGGCGCCAUGCCUGCAGGUCGACUCUAGAAAACAUG” the figure was 2.13 log2 enrichment (interaction score).

The target of another experiment is PUM1 PUF domain R3-SRA (Homo sapiens, UniProt Q14671 828-1176, C935S;Q939A). Described as above. The note with it: tags: N-Gal4 AD-HA kept; label: inside an RPR1-promoter hybrid RNA with tandem MS2 sites; ssRNA. In outline:
as §1
As for “GGCUAGAACUAGUGGAUCCCCCGGCGCCCGGCGGCUCGAGCCCGGGUAAGUGUAAGUAGUCUGCAUGCCGCCGGGCGCCAUGCCUGCAGGUCGACUCUAGAAAACAUG”, the binding signal is 3.65 log2 enrichment (interaction score).
As for “GGCUAGAACUAGUGGAUCCCCCGGCGCCCGGCGGCUCGAGCCCGGGUAAGUGUAAAUAGUCUGCAUGCCGCCGGGCGCCAUGCCUGCAGGUCGACUCUAGAAAACAUG”, the binding signal was 3.83 log2 enrichment (interaction score).
On to “GGCUAGAACUAGUGGAUCCCCCGGCGCCCGGCGGCUCGAGCCCGGGUAAGUGUAAUUAGUCUGCAUGCCGCCGGGCGCCAUGCCUGCAGGUCGACUCUAGAAAACAUG”, for which the binding signal is 0.68 log2 enrichment (interaction score).

For another experiment, the target named is PUM1 PUF domain R3-VRM (Homo sapiens, UniProt Q14671 828-1176, C935V;Q939M). The description is as above. The conditions noted are these: tags: N-Gal4 AD-HA kept; label: inside an RPR1-promoter hybrid RNA with tandem MS2 sites; ssRNA. In short, it runs like this: as §1
As for “GGCUAGAACUAGUGGAUCCCCCGGCGCCCGGCGGCUCGAGCCCGGGUAAGUGUAAGUAGUCUGCAUGCCGCCGGGCGCCAUGCCUGCAGGUCGACUCUAGAAAACAUG”, the binding signal is 1.15 log2 enrichment (interaction score).
“GGCUAGAACUAGUGGAUCCCCCGGCGCCCGGCGGCUCGAGCCCGGGUAAGUGUAAAUAGUCUGCAUGCCGCCGGGCGCCAUGCCUGCAGGUCGACUCUAGAAAACAUG”: the binding signal was 3.67 log2 enrichment (interaction score).
As for “GGCUAGAACUAGUGGAUCCCCCGGCGCCCGGCGGCUCGAGCCCGGGUAAGUGUAAUUAGUCUGCAUGCCGCCGGGCGCCAUGCCUGCAGGUCGACUCUAGAAAACAUG”, the binding signal is 1.73 log2 enrichment (interaction score).

The next experiment deals with PUM1 PUF domain R4-GPC (Homo sapiens, UniProt Q14671 828-1176, N971G;H972P;Q975C). The experiment is described as above. The note with it: tags: N-Gal4 AD-HA kept; label: inside an RPR1-promoter hybrid RNA with tandem MS2 sites; ssRNA. In outline:
as §1
Consider “GGCUAGAACUAGUGGAUCCCCCGGCGCCCGGCGGCUCGAGCCCGGGUAAGUGUAUAUAGUCUGCAUGCCGCCGGGCGCCAUGCCUGCAGGUCGACUCUAGAAAACAUG”, for which the binding signal was 2.93 log2 enrichment (interaction score).
For the sequence “GGCUAGAACUAGUGGAUCCCCCGGCGCCCGGCGGCUCGAGCCCGGGUAAGUGUAAAUAGUCUGCAUGCCGCCGGGCGCCAUGCCUGCAGGUCGACUCUAGAAAACAUG”, the binding signal is 4.57 log2 enrichment (interaction score).
Turning to “GGCUAGAACUAGUGGAUCCCCCGGCGCCCGGCGGCUCGAGCCCGGGUAAGUGUACAUAGUCUGCAUGCCGCCGGGCGCCAUGCCUGCAGGUCGACUCUAGAAAACAUG”, the binding signal was 1.58 log2 enrichment (interaction score).

The target in a further experiment is PUM1 PUF domain R3-FWS (Homo sapiens, UniProt Q14671 828-1176, C935F;R936W;Q939S). Described as above. The conditions noted are these: tags: N-Gal4 AD-HA kept; label: inside an RPR1-promoter hybrid RNA with tandem MS2 sites; ssRNA. In outline:
as §1
As to “GGCUAGAACUAGUGGAUCCCCCGGCGCCCGGCGGCUCGAGCCCGGGUAAGUGUAAGUAGUCUGCAUGCCGCCGGGCGCCAUGCCUGCAGGUCGACUCUAGAAAACAUG”, the binding signal was 7.37 log2 enrichment (interaction score).
For the sequence “GGCUAGAACUAGUGGAUCCCCCGGCGCCCGGCGGCUCGAGCCCGGGUAAGUGUAAAUAGUCUGCAUGCCGCCGGGCGCCAUGCCUGCAGGUCGACUCUAGAAAACAUG”, the binding signal was 3.07 log2 enrichment (interaction score).
Take “GGCUAGAACUAGUGGAUCCCCCGGCGCCCGGCGGCUCGAGCCCGGGUAAGUGUAAUUAGUCUGCAUGCCGCCGGGCGCCAUGCCUGCAGGUCGACUCUAGAAAACAUG”: the binding signal was 2.99 log2 enrichment (interaction score).

The record behind these values is paper PMC8384837, “Expanding the binding specificity for RNA recognition by a PUF domain”.
